Reference: PubChem BioAssay (NCATS)
“And” between values parts separate entries of the source, which are not always exact repeats. Equal entries are not always repeated. Results filed as inconclusive are left out. Entries that show only a call come without a potency. The source made the active and inactive calls. Unless noted, the call rests on the fitted dose curve; in most records, active means well fitted curve in the direction sought with a large enough effect; inconclusive means small, poorly fitted or top-dose-only effect, or another doubt; inactive means no such curve, though single readings can be large; an effect the other way counts as inactive or inconclusive.

Experiments:
[1] = Primary qHTS for small molecule stabilizers of the endoplasmic reticulum resident proteome: Secreted ER Calcium Modulated Protein (SERCaMP) assay (AID 1508630)
In short: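 The SH-SY5Y reporter protocol was run at 3 concentrations up to 38.3 uM (primary) or 11 concentrations (follow-up): 16 h compound, 100 nM thapsigargin for 4 h, then extracellular luciferase luminescence.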

[2] = A High-Content qHTS Against Drug Library for the Identification of Small Molecules that Inhibit DYT1 Early Onset Primary Dystonia-Associated Cell Pathology (AID 1645839; calls by dose curve; further: series mostly up to about 46 µM)
In short: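 Induced EGFP-delE TorsinA cells are imaged after 48 h of compound treatment. Punctate fusion-protein distribution gives the %pathology value, while nuclei counts flag toxicity. Wild-type EGFP-hTOR1A cells define the normal pattern.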

[3] = molecular target: Cytochrome P450 2D6 (Homo sapiens) (UniProt P10635); assay: Cytochrome P450 family 2 subfamily D member 6 (CYP2D6) small molecule antagonists: luciferase biochemical (cell-free) qHTS assay (AID 1645840; active means well fitted curve in the direction sought with a large enough effect in the repeat runs; an effect the other way counts as inactive or inconclusive; further: series mostly up to about 57 µM; nearly all actives have a fitted effect of over 55% in size)
In short: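 P450-Glo CYP2D6 system: proluciferin substrate converted by enzyme to luciferin, read by luminescence proportional to activity. Enzyme-substrate mix with compound 10 min at room temperature, then NADPH regeneration 1 h before detection reagent.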

[4] = Primary qHTS for inhibitors of nuclear receptor binding SET domain protein 2 (NSD2) in an isogenic RCH-ACV NSD2 p.E1099K mutant (9B) (AID 1645876); further: nearly all actives have a fitted effect of over 70% in size; further: potency means the concentration at half of the fitted maximal effect
[5] = Primary qHTS for inhibitors of nuclear receptor binding SET domain protein 2 (NSD2) in an RCH-ACV wild type WT cells (2C) (AID 1645877); further: nearly all actives have a fitted effect of over 70% in size; further: potency means the concentration at half of the fitted maximal effect
[6] = molecular target: Cytochrome P450 2C9 (Homo sapiens) (UniProt P11712); assay: Cytochrome P450 family 2 subfamily C member 9 (CYP2C9) small molecule antagonists: luciferase biochemical (cell-free) qHTS assay (AID 1645842; active means well fitted curve in the direction sought with a large enough effect in the repeat runs; an effect the other way counts as inactive or inconclusive; further: series mostly up to about 57 µM; nearly all actives have a fitted effect of over 55% in size)
In short: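 P450-Glo CYP2C9 system: proluciferin substrate with enzyme in mix containing 0.4% BSA, 10 min at room temperature, then NADPH regeneration solution added and incubated 1 h at 37C. Detection reagent stopped reaction; luminescence read after 20 min as RLU.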

[7] = molecular target: Cytochrome P450 3A4 (Homo sapiens) (UniProt P08684); assay: Cytochrome P450 family 3 subfamily A member 4 (CYP3A4) small molecule antagonists: luciferase qHTS assay (AID 1645841; active means well fitted curve in the direction sought with a large enough effect in the repeat runs; an effect the other way counts as inactive or inconclusive; further: nearly all actives have a fitted effect of over 45% in size)
In short: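 P450-Glo CYP3A4 enzyme with proluciferin substrate was preincubated with DMSO-dissolved compounds for 10 min at room temperature. NADPH regeneration solution started a 1 h reaction. Detection reagent stopped it, and luminescence was read after 20 min.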

[8] = molecular target: N-terminal Xaa-Pro-Lys N-methyltransferase 1 (Homo sapiens) (UniProt Q9BV86); assay: Confirmatory qHTS for Inhibitors of N-terminal methyltransferase 1 (NTMT1): MTaseGlo Assay (AID 1645874); further: nearly all actives have a fitted effect of over 65% in size; further: potency means the concentration at half of the fitted maximal effect
In short: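 MTase-Glo luminescence measured SAH formed by 125 nM NTMT1 from 100 uM SAM and 1 uM SPKRIA peptide over 30 min at room temperature, following 15 min compound preincubation. Percent inhibition against no-enzyme and DMSO controls gave 4-parameter Hill fits.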

Cytochrome P450 3A4 (Homo sapiens), sequence (P08684 whole entry, looked up): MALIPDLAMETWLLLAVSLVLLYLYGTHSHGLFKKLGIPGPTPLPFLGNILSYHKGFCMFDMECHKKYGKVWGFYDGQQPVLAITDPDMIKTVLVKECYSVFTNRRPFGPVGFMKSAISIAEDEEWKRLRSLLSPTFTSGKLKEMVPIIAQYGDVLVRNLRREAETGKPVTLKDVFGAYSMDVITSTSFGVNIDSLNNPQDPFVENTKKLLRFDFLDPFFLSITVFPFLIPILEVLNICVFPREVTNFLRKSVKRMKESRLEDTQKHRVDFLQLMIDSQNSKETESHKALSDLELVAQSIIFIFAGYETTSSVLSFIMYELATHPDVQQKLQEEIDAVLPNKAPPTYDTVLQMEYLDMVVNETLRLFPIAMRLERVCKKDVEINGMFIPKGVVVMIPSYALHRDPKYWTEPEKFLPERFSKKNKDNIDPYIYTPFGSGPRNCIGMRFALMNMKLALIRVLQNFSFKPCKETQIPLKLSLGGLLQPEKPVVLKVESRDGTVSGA
Cytochrome P450 2D6 (Homo sapiens), sequence (P10635 whole entry, looked up): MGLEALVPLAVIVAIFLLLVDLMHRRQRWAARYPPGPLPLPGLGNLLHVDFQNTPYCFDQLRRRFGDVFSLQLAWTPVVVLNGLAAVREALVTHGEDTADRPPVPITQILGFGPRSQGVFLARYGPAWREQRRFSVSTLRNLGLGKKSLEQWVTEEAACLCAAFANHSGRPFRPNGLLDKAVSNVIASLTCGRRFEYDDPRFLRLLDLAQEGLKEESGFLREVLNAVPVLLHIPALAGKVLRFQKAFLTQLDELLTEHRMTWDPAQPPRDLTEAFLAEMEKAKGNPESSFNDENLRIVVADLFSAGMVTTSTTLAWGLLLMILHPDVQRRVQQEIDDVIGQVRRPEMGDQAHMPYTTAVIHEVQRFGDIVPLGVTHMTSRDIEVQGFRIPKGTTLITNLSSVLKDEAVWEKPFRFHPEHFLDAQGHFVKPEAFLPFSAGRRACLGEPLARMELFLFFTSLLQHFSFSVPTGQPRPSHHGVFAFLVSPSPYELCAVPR
Cytochrome P450 2C9 (Homo sapiens), sequence (P11712 whole entry, looked up): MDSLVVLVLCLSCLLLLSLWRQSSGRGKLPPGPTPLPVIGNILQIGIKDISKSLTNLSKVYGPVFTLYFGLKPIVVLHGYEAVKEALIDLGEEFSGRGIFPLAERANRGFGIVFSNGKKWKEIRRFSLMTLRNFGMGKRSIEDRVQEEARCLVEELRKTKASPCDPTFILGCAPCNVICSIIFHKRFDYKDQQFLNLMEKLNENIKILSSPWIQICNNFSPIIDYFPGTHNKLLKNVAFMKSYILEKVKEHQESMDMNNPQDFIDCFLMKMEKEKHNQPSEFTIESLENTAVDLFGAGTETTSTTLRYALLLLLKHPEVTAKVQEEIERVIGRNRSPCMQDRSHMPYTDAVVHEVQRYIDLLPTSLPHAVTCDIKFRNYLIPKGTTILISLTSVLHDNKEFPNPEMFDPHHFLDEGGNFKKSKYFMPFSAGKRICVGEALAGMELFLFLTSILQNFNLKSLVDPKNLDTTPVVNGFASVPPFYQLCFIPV
N-terminal Xaa-Pro-Lys N-methyltransferase 1 (Homo sapiens), sequence (Q9BV86 whole entry, looked up): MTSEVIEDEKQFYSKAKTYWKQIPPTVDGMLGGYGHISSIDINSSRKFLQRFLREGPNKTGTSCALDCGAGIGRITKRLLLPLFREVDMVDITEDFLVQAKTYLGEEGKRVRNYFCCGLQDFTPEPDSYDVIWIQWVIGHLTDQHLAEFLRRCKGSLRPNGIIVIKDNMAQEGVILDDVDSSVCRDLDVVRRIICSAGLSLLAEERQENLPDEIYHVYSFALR

Structure (SMILES): Cc1nnc(NS(=O)(=O)c2ccc(N)cc2)s1
- Potency [1]: inactive
- Potency [2]: inactive
- Potency [3]: inactive
- Potency [4]: inactive
- Potency [5]: inactive

Structure (SMILES): NC(=O)c1cccnc1
- Potency [1]: inactive
- Potency [2]: inactive
- Potency [6]: inactive
- Potency [4]: inactive
- Potency [5]: inactive

Structure (SMILES): Nc1nc(F)nc2c1ncn2[C@@H]1O[C@H](CO)[C@@H](O)[C@@H]1O
- Potency [1]: inactive
- Potency [2]: inactive
- Potency [6]: inactive
- Potency [4]: 2.09 µM (active) and 94.4 nM (active) and 1.29 µM (active)
- Potency [5]: 2.63 µM (active) and 84.1 nM (active) and 1.29 µM (active)

Structure (SMILES): COc1ncnc(NS(=O)(=O)c2ccc(N)cc2)c1OC
- Potency [1]: inactive
- Potency [2]: inactive
- Potency [4]: inactive
- Potency [5]: inactive

Structure (SMILES): CNC1CCCN(c2c(F)cc3c(=O)c(C(=O)O)cn(C4CC4)c3c2OC)C1 (stereo not drawn)
- outcome [7]: inactive

Structure (SMILES): O=C(O)c1ccc(-n2nc(-c3ccccc3O)nc2-c2ccccc2O)cc1
- outcome [7]: inactive

Structure (SMILES): Nc1nc(=S)c2[nH]cnc2[nH]1
- Potency [8]: inactive

Structure (SMILES): COc1cc2ncnc(Nc3cccc(Cl)c3)c2cc1OC
- Potency [8]: 12.6 µM (active)
